The structures appear in SMILES notation. About 5,100 (32%) of roughly 16,000 compounds were called active. Inconclusive results (about 25%) are left out. The list shows a part of the results. Unmarked numbers belong to inactive results. The call rests on the fitted dose curve; in most records, active means well fitted curve in the direction sought with a large enough effect; inconclusive means small, poorly fitted or top-dose-only effect, or effect the other way; inactive means no such curve, though single readings can be large or run the other way.
On the % scale 0 is the no-effect control and ±100 the full control effect.

In this assay the target is Cytochrome P450 3A4 (Homo sapiens) (UniProt P08684). As to the kind of experiment: Cytochrome panel assay with activity outcomes. The note with it: recombinant CYP, pro-luciferin dealkylation, luminescence, p450-cyp3a4; series mostly up to 57.1 µM; activity, negative = inhibition: at the top concentration.
Chain of Cytochrome P450 3A4 (Homo sapiens) (P08684 whole entry, looked up): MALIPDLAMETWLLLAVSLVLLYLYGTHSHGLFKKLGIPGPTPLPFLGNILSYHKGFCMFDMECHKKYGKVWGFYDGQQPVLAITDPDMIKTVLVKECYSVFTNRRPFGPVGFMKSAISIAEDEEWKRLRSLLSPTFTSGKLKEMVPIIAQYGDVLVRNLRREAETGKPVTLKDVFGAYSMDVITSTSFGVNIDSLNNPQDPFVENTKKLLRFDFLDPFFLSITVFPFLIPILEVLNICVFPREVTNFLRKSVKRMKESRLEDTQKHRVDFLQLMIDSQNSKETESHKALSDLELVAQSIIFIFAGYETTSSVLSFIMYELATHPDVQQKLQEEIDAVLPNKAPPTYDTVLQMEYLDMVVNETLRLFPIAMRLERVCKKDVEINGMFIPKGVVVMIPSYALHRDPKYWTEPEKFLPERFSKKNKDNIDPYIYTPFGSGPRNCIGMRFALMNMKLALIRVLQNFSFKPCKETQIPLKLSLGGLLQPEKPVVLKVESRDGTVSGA
With `Cc1nc(S(=O)(=O)N(C)c2ccccc2)c(C#N)c(C)c1Cl`, the “activity, negative = inhibition” value was -23.4%.
Consider `CN(C)S(=O)(=O)c1ccc(C(=O)Nc2ccc(CN3CCCC3)cc2)cc1`, for which the “activity, negative = inhibition” value is 24.6%.
In the case of `Cn1cc(/C=C2/SC(=O)N(CC(=O)Nc3ccc4c(c3)OCO4)C2=O)c2ccccc21`, the concentration at half-maximal activity (AC50) is 0.2 µM (active).
The same measure, in the same setting: as for `O=c1c(-c2ccccc2)nc2cnc(N3CCNCC3)nc2n1C1CC1`, the figure is 12.6 µM (active); as for `CN1CCN(c2ncnc3ccc(-c4ccccc4Cl)cc23)CC1`, 5.01 µM (active); as for `C=CCn1c(SCc2ccc3c(c2)OCO3)nc2scc(-c3ccco3)c2c1=O`, 2.82 µM (active).
`CCOC(=O)c1c(C)oc2c1cc(O)c1ccccc12`: the AC50 is 14.1 µM (active).
Take `CCOC(=O)c1ccc(NC(=O)C2(c3ccc(OC)cc3)CCOCC2)cc1`: the activity, negative = inhibition is -2.41% [at 2.29 µM].
Still for that read-out and setting: next, `O=P(O)(CCc1ccccc1)C(O)c1ccccc1` (centres undefined): 2.84% [at 11.4 µM].
In the case of `CC(C)Oc1ccc(C2CC(=O)NC3=C2C(=O)CCC3)cc1` (centres undefined), the “activity, negative = inhibition” value was -29.8%.
On to `c1ccc(-c2nnc(SCc3nc4ccccc4[nH]3)n2Cc2ccco2)cc1`, for which the AC50 is 2 µM (active).
Regarding `CC(=O)N(CC(O)CN(C(C)=O)c1c(I)c(C(=O)NC[C@@H](O)CO)c(I)c(C(=O)NC[C@@H](O)CO)c1I)c1c(I)c(C(=O)NC[C@@H](O)CO)c(I)c(C(=O)NC[C@@H](O)CO)c1I`, the activity, negative = inhibition is 3.05% [at 25.6 µM].
As for `Cc1cc(OCCNCCO)cc(C)c1Cl`, the “activity, negative = inhibition” value is -20%.
As for `CN(C)c1cc[n+](CC(=O)Nc2cc(C(F)(F)F)ccc2Cl)cc1`, the “activity, negative = inhibition” value was -17.4%.
As for `CCOc1cc(CNc2ccc(OC)cc2)cc(Br)c1OCC(=O)NC(C)(C)C`, the half-maximal activity concentration (AC50) is 15.8 µM (active).
Regarding `CCn1c(SCc2ccc(C)cc2)nnc1-c1nn(-c2ccccc2)ccc1=O`, the half-maximal activity concentration (AC50) was 8.91 µM (active).
Consider `c1ccc(CCCNc2nnnc3ccccc23)cc1`, for which the activity, negative = inhibition is -29.6% [at 11.4 µM].
Take `COc1ccc(CCN(C)Cc2ccc(OCc3ccccc3)c(OC)c2)cc1OC`: the AC50 is 0.631 µM (active).
`C=C(C)C(=O)N1CC2(CC(c3cccc(NC(=O)c4ccccc4)c3)=NO2)C[C@@H]1C(N)=O` (some centres undefined): the “activity, negative = inhibition” value is 14.3%.
Take `O=C(Nc1cccc(F)c1)N1CCC2(CC1)CCN(C(=O)c1csnn1)CC2`: the “activity, negative = inhibition” value is -2.16%.
`Nc1nc2c(nc(Br)n2[C@@H]2O[C@H]3COP(=O)(O)O[C@H]3[C@@H]2O)c(=O)[nH]1`: the “activity, negative = inhibition” value is -11.4%.
As for `CC(C)NC(=O)N1CC[C@@]2(CCCN(S(C)(=O)=O)C2)C1`, the “activity, negative = inhibition” value is -7.99%.
Same read-out and setting: next, `O=C(O)CCN1C(=S)CSC1=S`: -22% [at 11.4 µM].
As for `Cc1nonc1NCn1nnc2ccccc21`, the “activity, negative = inhibition” value is 2.63%.
Take `Nc1cccc(OCc2nc(N)nc(N)c2-c2ccc(Cl)cc2)c1`: the AC50 was 1.58 µM (active).
As for `Cc1ccc(-c2nnc(-c3ccccc3S(=O)(=O)Cc3ccc(Cl)cc3)o2)cc1`, the AC50 was 3.98 µM (active).
`Cc1cc(C)n(-c2nc(NC(C)C)nc(NC(C)C)n2)n1`: the activity, negative = inhibition was 0.214% [at 11.4 µM].
The same measure, in the same setting: next, `O=C(N/N=C/c1cccc(C(F)(F)F)c1)C1CCN(c2ncc(C(F)(F)F)cc2Cl)CC1`: -7.12%.
Regarding `Cc1ccc(-n2c(N)c(C(=O)NCc3ccco3)sc2=S)cc1`, the concentration at half-maximal activity (AC50) was 25.1 µM (active).
On to `C/C(=N\NC(=S)Nc1cccc(C)c1)c1ccccc1`, for which the AC50 was 8.91 µM (active).
Take `Cc1ccc(S(=O)(=O)N2CCC(C(=O)NCc3cccnc3)CC2)cc1`: the concentration at half-maximal activity (AC50) was 3.16 µM (active).
Consider `CCN(C(=O)c1cnc(N2CCN(c3ncccn3)CC2)c2ccccc12)c1cccc(Cl)c1`, for which the AC50 is 6.31 µM (active).
As to `O=C(O)Cn1c(-c2ccccc2)nc2ccccc21`, the “activity, negative = inhibition” value was 3.83%.
For the molecule `Cc1ccc(-c2nc3ccccc3o2)cc1NC(=O)Cc1cccs1`, the “activity, negative = inhibition” value was 28.9%.
With `Cc1nc2cnc(N3CCN(C)CC3)nc2n(-c2ccccc2)c1=O`, the “activity, negative = inhibition” value was -12.7%.
Take `CCCCNC(=O)NS(=O)(=O)c1ccc(C(=O)OC(C)C)o1`: the “activity, negative = inhibition” value was 1.1%.
Take `CC#CCOC(=O)c1c(C)nc2sc3c(c2c1N)CC[C@@H](O)C3`: the AC50 is 3.16 µM (active).
As to `CCCCNC(=O)C1CC(=O)N(CCC(C)C)C1` (centres undefined), the activity, negative = inhibition was 0.276% [at 11.4 µM].
For `CC(C)NC(=O)CC(=O)N/N=C/c1ccc(F)cc1`, the “activity, negative = inhibition” value was -0.68%.
For the molecule `Cc1cccc(C)c1-n1c(SCC(=O)NCc2ccco2)nc2ccccc2c1=O`, the AC50 was 3.98 µM (active).
In the case of `O=C(O)Cc1cc2ccccc2nc1C(=O)O`, the “activity, negative = inhibition” value is 9.42%.
For `Cc1cc(NC(=O)CSc2nnc(-c3ccccc3)n2Cc2ccco2)no1`, the AC50 is 15.8 µM (active).
Consider `O=C(O)CCCC[C@H]1CCSS1`, for which the “activity, negative = inhibition” value was 19.8%.
As to `CCC(C)[C@H](NC(=O)Nc1ccc(Oc2ccccc2)cc1)C(=O)O` (some centres undefined), the “activity, negative = inhibition” value is -4.13%.
As for `CCc1cccc(N(C)C(N)=Nc2cccc3ccccc23)c1`, the “activity, negative = inhibition” value was -18%.
On to `O=C(CSc1nc2ccccc2c(=O)n1CCCC(=O)N1CCCC1)NCc1ccco1`, for which the AC50 is 6.31 µM (active).
`c1ccc2c3c([nH]c2c1)[C@@H]1[C@H]2CC[C@H]([C@H]4CCCN[C@H]42)N1CC3`: the “activity, negative = inhibition” value was -11.2% [at 25.6 µM].
For `COc1ccc(-n2nnnc2SCC(=O)Nc2ccccc2)cc1`, the concentration at half-maximal activity (AC50) was 14.1 µM (active).
For the molecule `OC(Cc1nc2ccccc2[nH]1)c1ccccc1Cl` (centres undefined), the concentration at half-maximal activity (AC50) is 10 µM (active).
As for `O=C1c2ccccc2C(=O)c2c(NC3CCCCC3)ccc(Nc3ccc(S(=O)(=O)O)cc3)c21`, the activity, negative = inhibition was -21.4% [at 11.4 µM].
Take `COc1cc(CNCCc2c[nH]c3ccccc23)ccc1OCc1ccccc1F`: the half-maximal activity concentration (AC50) is 7.08 µM (active).
In the case of `C=CCN=C1CC(C)(C)CC(=O)/C1=C(/O)CCC(=O)OC`, the “activity, negative = inhibition” value was -3.27%.
Regarding `CC(C)Cc1nnc(NC(=O)c2ccc([N+](=O)[O-])cc2)s1`, the “activity, negative = inhibition” value was 17.9%.
Consider `CN(C)CC(CN(C)C)c1ccccn1`, for which the activity, negative = inhibition was -2.93% [at 11.4 µM].
For the molecule `COc1ccccc1CC(=O)Nc1cc2oc3ccccc3c2cc1OC`, the AC50 is 7.08 µM (active).
With `Cc1ccc(NC(=O)CN2C(=O)N/C(=C/c3ccc(C)o3)C2=O)cc1`, the activity, negative = inhibition is 7.39% [at 2.29 µM].
As for `O=C(O)[C@@H](O)c1ccc(F)cc1`, the activity, negative = inhibition is -5.47% [at 11.4 µM].
For the molecule `C[C@H](O)[C@H](O)[C@@H]1CNc2nc(N)[nH]c(=O)c2N1`, the “activity, negative = inhibition” value was -6.18%.
The same measure, in the same setting: as for `N=C(N)SCc1ccc(Cl)cc1Cl` (tested in a mixture with another compound), the figure is -3.48% [at 11.4 µM]; as for `O=C(O)c1ccc(S(=O)(=O)N=Nc2c(O)[nH]c3ccccc23)cc1`, 14.3% [at 11.4 µM].
As to `NC(=S)N/N=C/c1ccccc1OCc1cccc(Cl)c1`, the activity, negative = inhibition was -18.2% [at 2.29 µM].
With `Cn1c(SCC(=O)c2ccc3c(c2)Cc2ccccc2-3)nnc1-c1ccccc1`, the concentration at half-maximal activity (AC50) was 8.91 µM (active).
On the same count and under the same terms, as for `CC(CO)Nc1nc(SCc2ccccc2)nc2sc3c(c12)CCC3` (centres undefined), the figure is 14.1 µM (active).
As to `CCOC(=O)c1c(-c2ccc(C)o2)csc1NC(=S)NC(=O)N(C)C`, the half-maximal activity concentration (AC50) is 15.8 µM (active).

A word on the AC50: it is the concentration giving half of the maximal activity seen.

These data come from PubChem BioAssay AID1851 (National Center for Advancing Translational Sciences (NCATS), 2009).
